# Test results: PubChem BioAssay (EPA / NIEHS)
# Values joined by “and” are separate entries in the source; they are usually repeats but may differ in a detail not shown here. Equal values may be shown once. Records with an inconclusive call do not appear. Some compounds were tested as several samples or in several runs, with calls that do not always agree. Active and inactive are the calls of the source. The calls were made as follows: active = hit-call score of the fitted dose curve at least 0.9, where 1 is the maximum; inconclusive = response in the unintended direction; inactive = score below 0.9.
# Assay: TOX21_p53_BLA_p5_viability: Viability Assessment in the Tox21 HCT-116 p53 Agonism Beta-lactamase Assay, Phase 5 (AID 2283600)
# Text: TOX21_p53_BLA_p5 is a cell-based, single-readout assay that uses HCT116, a human intestinal cell line, […] in a 1536-well plate.TOX21_p53_BLA_p5_viability is an assay readout measuring cellular ATP content and detected with CellTiter-Glo Luciferase-coupled ATP quantitation.TOX21_p53_BLA_p5_viability used a type of viability reporter where loss-of-signal activity can be used to understand changes in the cell viability. Furthermore, this assay endpoint can be referred to as a secondary readout, because this assay has produced multiple assay endpoints where this one serves a viability function. To generalize the intended target to other relatable targets, this assay endpoint is annotated to the cell cycle intended target family, where the subfamily is cytotoxicity.
# Thawing Method: Place 14 mL of pre-warmed thaw medium into a 15 mL of conical tub. Remove the vial of cells to be thawed from liquid nitrogen and thaw rapidly by placing at 37C in a water bath with gentle agitation for 1-2 minutes. Decontaminate the vial by wiping with 70% ethanol before opening in a biological safety cabinet. Transfer the vial contents drop-wise into 14 mL of thaw medium in a sterile 15-mL conical tub. Centrifuge cells at 900 rpm for 4 minutes and resuspend in thaw medium. Transfer contents to the T75 tissue culture flask containing Thaw Medium and place flask in a humidified 37C/5% CO2 incubator. Switch to growth medium at first passage.Propagation Method: Aspirate medium, rinse once in DPBS, add 0.25% Trypsin/EDTA and swirl to coat the cell evenly. Add an equal volume of Growth Medium to inactivate Trypsin after 2-3 minutes incubation at 37C. Centrifuge cells at 900 rpm for 4 minutes and resuspend in growth medium. Cell should be passage or fed at least twice a week.Assay Protocol: Harvest cells from culture in growth medium and resuspend in assay medium. 2.2 Dispense 4000 cells/5 uL/well into 1536-well black/clear bottom plates using a Multidrop dispenser. After the cells were incubated at 37C for 5 hours, 23 nL of compounds dissolved in DMSO were transferred to the assay plate by a PinTool resulting in a 217-fold dilution. Incubate the plates for 16 hours at 37C, 5% CO2. Add 1 uL of 6X LiveBLAzer FRET B/G (CCF4-AM) Substrate Mixture to each well using a BioRAPTR dispenser and incubate the plates at room temperature for 2 hours. Measure fluorescence intensity at 460 and 530 nm emission and 405 nm excitation by an Envision detector. Data is expressed as the ratio of 460nm/530nm emissions. Add 4 uL of Cell-titer Glo to each well using BioRAPTR and incubate the plates at room temperature for […]. For cell viability readout that measures cytotoxicity, 4 ul/well of CellTiter-Glo reagent was added into the assay plates using a Flying Reagent Dispenser. After 30 min incubation at room temperature, the luminescence intensity in the plates was measured using a ViewLux plate reader.
SMILES,outcome,AC50
NCCCNCCCN,inactive,
ClC1=C(Cl)C2(Cl)C(CBr)CC1(Cl)C2(Cl)Cl (stereo not given),inactive,36.3 µM (active)
[S]=[Sb](=[S])[S][Sb](=[S])=[S],inactive,
Oc1cc(Cl)ccc1Cl,inactive,
C(CCOCC1CO1)COCC1CO1 (stereo not given),inactive,
CCCCCCC1CCOC1=O (stereo not given),inactive,
CCN(CC)C(=O)[C@@H]1C=C2c3cccc4[nH]cc(c34)C[C@H]2N(C)C1,inactive,
C#CCOC(C(=O)OCCN(C)C)(c1ccccc1)c1ccccc1,inactive,
CCCCCc1cc(O)c2c(c1)OC(C)(C)[C@@H]1CCC(C)=C[C@@H]21,,32.8 µM (active)
C[C@@H]([C@H](O)c1ccccc1)N(C)C,inactive,
CCOC(=O)c1cn2nc(OP(=S)(OCC)OCC)cc2nc1C,inactive,
NNC(=O)c1ccccc1,inactive,
CC1(C)[C@H](C(=O)O[C@H](C#N)c2cccc(Oc3ccccc3)c2)[C@@H]1C=C(Br)Br,inactive,
CCC1(CC)C(=O)C=CNC1=O,inactive,
CN(C)c1ccc(N=Nc2ccccc2)cc1,inactive,
CC(C)(Cl)Cl,inactive,
CC(=O)C(Cl)(Cl)Cl,inactive,
COc1cc(CC(C)N)c(OC)cc1Br (stereo not given),inactive,
Oc1cc[c]([Hg][Cl])cc1,,25.3 µM (active) and 10.5 µM (active)
O=C1NCN(c2ccccc2)C12CCN(CC1COc3ccccc3O1)CC2 (stereo not given),inactive,

SMILES,outcome,AC50
CCC[CH2][Sn]([CH2]CCC)([O]C(C)=O)[O]C(C)=O,inactive,
O=[N+]([O-])C(Br)Br,inactive,
CC1NCCOC1c1ccccc1 (stereo not given),inactive,
CSSC,inactive,
NC1(c2ccccc2)CCCCC1,inactive,
CC[C@H]1C[C@H]2[C@@H]3CCC4=CC(=O)CC[C@@H]4[C@H]3CC[C@]2(C)[C@H]1O,inactive,
CC(C)(C)NCC(O)c1ccccc1Cl (stereo not given),inactive,
CC(Cc1ccccc1)NCCn1cnc2c1c(=O)n(C)c(=O)n2C (stereo not given),inactive,
Nc1c(Br)cc([N+](=O)[O-])cc1[N+](=O)[O-],inactive,
CC(Cl)C(=O)O (stereo not given),inactive,
C=CCOCC1CO1 (stereo not given),inactive,
Cl,inactive,
CC(=O)O[C@H]1C[C@H](O[C@H]2[C@@H](O)C[C@H](O[C@H]3[C@@H](O)C[C@H](OC4CC[C@@]5(C)[C@H](CC[C@@H]6[C@@H]5CC[C@]5(C)[C@@H](C7=CC(=O)OC7)CC[C@]65O)C4)O[C@@H]3C)O[C@@H]2C)O[C@H](C)[C@H]1O[C@@H]1O[C@H](CO)[C@@H](O)[C@H](O)[C@H]1O (stereo not given in full),,0.0749 µM (active)
COc1ccc2c(C(=O)c3ccc(Cl)cc3)c(C)n(CC(=O)O)c2c1,inactive,
Cc1cnc[nH]1,inactive,
Clc1ccc(CCC(Cn2ccnc2)Sc2c(Cl)cccc2Cl)cc1 (stereo not given),inactive,
Cc1c(Cl)c(=O)oc2cc(OP(=O)(OCCCl)OCCCl)ccc12,inactive,
CN[C@@H]1C[C@@H](c2ccc(Cl)c(Cl)c2)c2ccccc21,inactive,
CC[n+]1c(-c2ccccc2)c2cc(N)ccc2c2ccc(N)cc21,inactive,
